Data taken from PubChem BioAssay (Tox21).
Records with an inconclusive call do not appear. Calls of active or inactive are those of the source. Unless noted, calls come from the whole dose curve; as a rule, active = well fitted curve in the direction sought with a large enough effect in the repeat runs; inconclusive = weak or mixed curves; inactive = no such curve, though single readings can be large; an effect the other way counts as inactive or inconclusive.

How the values were obtained:
[1] = target: Thyrotropin receptor (Homo sapiens) (UniProt P16473); assay: qHTS assay to identify small molecule agonists of the thyroid stimulating hormone receptor (TSHR) signaling pathway (AID 1224843; calls by dose curve; note: nearly all actives have a fitted effect of over 45% in size)
Thyrotropin receptor (Homo sapiens), sequence (P16473 whole entry, looked up): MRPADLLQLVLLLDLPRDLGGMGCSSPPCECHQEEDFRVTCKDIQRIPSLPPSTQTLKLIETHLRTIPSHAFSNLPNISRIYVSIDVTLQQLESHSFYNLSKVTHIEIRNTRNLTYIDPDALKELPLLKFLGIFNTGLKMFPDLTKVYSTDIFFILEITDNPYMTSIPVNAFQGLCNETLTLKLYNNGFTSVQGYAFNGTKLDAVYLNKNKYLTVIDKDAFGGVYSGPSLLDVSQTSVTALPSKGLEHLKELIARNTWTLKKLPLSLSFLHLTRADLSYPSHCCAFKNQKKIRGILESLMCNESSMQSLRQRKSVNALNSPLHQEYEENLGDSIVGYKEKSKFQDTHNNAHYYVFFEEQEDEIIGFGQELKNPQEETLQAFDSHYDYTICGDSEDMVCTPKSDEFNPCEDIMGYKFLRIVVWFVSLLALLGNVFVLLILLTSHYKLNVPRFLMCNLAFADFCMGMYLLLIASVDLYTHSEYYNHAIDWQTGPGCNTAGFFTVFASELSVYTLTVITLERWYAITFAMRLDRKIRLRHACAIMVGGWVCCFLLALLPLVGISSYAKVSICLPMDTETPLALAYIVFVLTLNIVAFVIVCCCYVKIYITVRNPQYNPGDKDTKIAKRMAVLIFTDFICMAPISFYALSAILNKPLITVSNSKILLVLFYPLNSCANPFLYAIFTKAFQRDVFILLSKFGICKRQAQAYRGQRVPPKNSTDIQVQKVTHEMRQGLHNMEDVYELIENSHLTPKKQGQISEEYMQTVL
Procedure, shortened: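 Cell line HEK293 with TSHR; density 800/well. Exposure 30 min RT. Readout HTRF cAMP (cAMP-d2/anti-cAMP-cryptate), 1 h RT before reading.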

[2] = qHTS assay to identify small molecule agonists of the hypoxia (HIF-1) signaling pathway (AID 1224846; active = well fitted activation curve with a large enough effect in the signal ratio in the repeat runs, not every such curve was filed as active; the % refers to the signal ratio)
Procedure, shortened: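 HRE-bla ME-180 cells (beta-lactamase reporter under hypoxia response element) were plated at 2,000 cells/well in medium with 0.5% dialyzed FBS, rested 5 hrs, then given compounds in DMSO for 17 hrs at 37C, 5% CO2. Reporter induction was read with CCF4-AM FRET substrate.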

[3] = qHTS assay to identify small molecule agonists of H2AX - cell viability counter screen (AID 1224847; calls by dose curve; note: nearly all actives have a fitted effect of over 30% in size; note: potency is the fitted concentration of half-maximal effect)
Procedure, shortened: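 For this counter screen, overnight-attached CHO-K1 cells received test compounds (15 concentrations, 0.76% DMSO final); 3 hr later at 37C, CellTiter-Glo reagent was added and luminescence recorded after 30 min at room temperature.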

[4] = qHTS assay to identify small molecule antagonists of the estrogen related receptor (ERR) signaling pathway from Tox21 library (AID 1224848); note: nearly all actives have a fitted effect of over 50% in size; note: potency is the fitted concentration of half-maximal effect
Procedure, shortened: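 Screening used an ERR reporter line supplied by NTP, exposed for 18 h at 37 C to library compounds delivered in DMSO. Signal was luciferase luminescence developed with ONE-Glo at room temperature for 30 min.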

[5] = qHTS assay to identify small molecule agonists of the estrogen related receptor (ERR) signaling pathway from Tox21 library (AID 1224849; calls by dose curve; note: nearly all actives have a fitted effect of over 15% in size); details: ERR reporter cell line, ONE-Glo luciferase, 18 h; at 92.4 µM (top of the series) unless noted
Procedure, shortened: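 ERR reporter cell line (NTP) seeded, rested 6 h at 37 C/5% CO2, then pinned with Tox21 compounds in DMSO. After 18 h at 37 C, ONE-Glo luciferase luminescence was read following 30 min at room temperature.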

[6] = qHTS RealTime-Glo MT Cell Viability Assay in HepG2 cells - 24 hour (AID 1224867); note: nearly all actives have a fitted effect of over 50% in size; note: potency is the fitted concentration of half-maximal effect
Procedure, shortened: (§1)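 Compound treatment began 5 h after plating HepG2 cells (600/well) with NanoLuc luciferase and prosubstrate. Plates stayed at 37 C for 40 h; luminescence was captured at six time points, 0 h through 40 h.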

[7] = qHTS RealTime-Glo MT Cell Viability Assay in HEK293 cells - 32 hour (AID 1224868); note: nearly all actives have a fitted effect of over 50% in size; note: potency is the fitted concentration of half-maximal effect
Procedure, shortened: (§2)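 Quantitative high-throughput screen of the Tox21 10K library in HEK293: cells and RealTime-Glo reagents plated together, compound added at 5 h, luminescence monitored through 40 h at 37 C.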

[8] = A CellTox Green Cytotoxicity Assay to monitor cytotoxicity in HEK293 cells - 0 hour (AID 1224869); note: nearly all actives have a fitted effect of over 50% in size
Procedure, shortened: (§3)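 HEK293 cells premixed with CellTox Green dye were seeded at 600 cells/well and left 5 h at 37 C/5% CO2 before pin transfer of 23 nL compound in DMSO. Fluorescence from dye bound to dead-cell DNA was read during 40 h treatment.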

[9] = qHTS RealTime-Glo MT Cell Viability Assay in HepG2 cells - 40 hour (AID 1224870); note: nearly all actives have a fitted effect of over 50% in size; note: potency is the fitted concentration of half-maximal effect
Procedure, shortened: (§4)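 HepG2 cells mixed with RealTime-Glo MT reagents (NanoLuc plus cell-permeant prosubstrate) were seeded at 600 cells/well, incubated 5 h at 37 C/5% CO2, then pinned with compounds in DMSO; nonlytic luminescence tracked viability during 40 h treatment.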

[10] = qHTS RealTime-Glo MT Cell Viability Assay in HEK293 cells - 16 hour (AID 1224872); note: nearly all actives have a fitted effect of over 50% in size; note: potency is the fitted concentration of half-maximal effect
Procedure, shortened: as §2

[11] = qHTS RealTime-Glo MT Cell Viability Assay in HepG2 cells - 8 hour (AID 1224873); note: nearly all actives have a fitted effect of over 55% in size
Procedure, shortened: as §4

[12] = qHTS RealTime-Glo MT Cell Viability Assay in HEK293 cells - 40 hour (AID 1224874); details: RealTime-Glo luminescence; max response: hits give low values; note: nearly all actives have a fitted effect of over 50% in size; note: potency is the fitted concentration of half-maximal effect
Procedure, shortened: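 HEK293 cells mixed with RealTime-Glo reagents (NanoLuc plus cell-permeant prosubstrate) at 600 cells/well, preincubated 5 h at 37 C/5% CO2, then given 23 nL compound in DMSO. Nonlytic luminescence from viable cells was read at 0, 8, 16, 24, 32 and 40 h.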

[13] = A CellTox Green Cytotoxicity Assay to monitor cytotoxicity in HepG2 cells - 24 hour (AID 1224878); note: nearly all actives have a fitted effect of over 45% in size; note: potency is the fitted concentration of half-maximal effect
Procedure, shortened: (§5)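 HepG2 cells were seeded together with the CellTox Green dye at 600 cells/well, left 5 h at 37 C/5% CO2, then given compounds in DMSO. Fluorescence from dye bound to dead-cell DNA was read repeatedly over 40 h of treatment at 37 C.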

[14] = A CellTox Green Cytotoxicity Assay to monitor cytotoxicity in HepG2 cells - 40 hour (AID 1224879); note: nearly all actives have a fitted effect of over 40% in size; note: potency is the fitted concentration of half-maximal effect
Procedure, shortened: as §5

[15] = qHTS assay to identify small molecule agonists of the hypoxia (HIF-1) signaling pathway - cell viability counter screen (AID 1224844; calls by dose curve; note: nearly all actives have a fitted effect of over 50% in size; note: potency is the fitted concentration of half-maximal effect)
Procedure, shortened: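 HRE-bla ME-180 cells in medium with 0.5% dialyzed FBS were preincubated 5 hrs at 37C, exposed to compounds for 17 hrs, then viability was read as CellTiter-Glo luminescence after 30 min at room temperature, in the reporter wells.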

[16] = A CellTox Green Cytotoxicity Assay to monitor cytotoxicity in HEK293 cells - 40 hour (AID 1224871); note: nearly all actives have a fitted effect of over 45% in size
Procedure, shortened: as §3

[17] = A CellTox Green Cytotoxicity Assay to monitor cytotoxicity in HEK293 cells - 24 hour (AID 1224875); note: nearly all actives have a fitted effect of over 45% in size
Procedure, shortened: as §3

[18] = A CellTox Green Cytotoxicity Assay to monitor cytotoxicity in HepG2 cells - 16 hour (AID 1224876); note: nearly all actives have a fitted effect of over 45% in size
Procedure, shortened: as §5

[19] = qHTS RealTime-Glo MT Cell Viability Assay in HepG2 cells - 32 hour (AID 1224877); note: nearly all actives have a fitted effect of over 55% in size; note: potency is the fitted concentration of half-maximal effect
Procedure, shortened: as §1

[20] = qHTS assay to identify small molecule agonists of H2AX (AID 1224845; active = well fitted activation curve with a large enough effect in the signal ratio in the repeat runs, not every such curve was filed as active; the % refers to the signal ratio)
Procedure, shortened: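 Wild-type CHO-K1 cells plated overnight, then exposed 3 hr at 37C to compounds at 15 concentrations (0.76% DMSO). Lysed, then HTRF anti-pH2AX(S139)-cryptate/anti-H2AX-d2 detection after 24 hr at room temperature; emissions 665 and 620 nm.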
% is set by controls: 0 for no effect and ±100 for the full control effect.

C=Cc1ccc(S(=O)(=O)O)cc1
inactive: Potency [1] | outcome [2] | Potency [3] | Potency [4] | activity change, positive = activation [5] 6.91% | Potency [6] | Potency [7] | Potency [8] | Potency [9] | Potency [10] | Potency [11] | max response [12] -10.1%
active: Potency [13] 49 µM | Potency [14] 54.9 µM

COC(=O)CCS
inactive: Potency [1] | Potency [15] | outcome [2] | Potency [3] | Potency [6] | Potency [7] | Potency [8] | Potency [9] | Potency [16] | Potency [11] | max response [12] 21.6% | Potency [17] | Potency [18] | Potency [19] | Potency [13] | Potency [14]

CC(C)=CCC1C(=O)N(c2ccccc2)N(c2ccccc2)C1=O
inactive: Potency [1] | Potency [20] | Potency [3] | Potency [6] | Potency [7] | Potency [8] | Potency [9] | Potency [16] | Potency [11] | max response [12] 4.23% | Potency [17] | Potency [18] | Potency [19] | Potency [13] | Potency [14]

CC(=O)NC1(c2cccc(F)c2)CCN(CC[C@@]2(c3ccc(Cl)c(Cl)c3)CN(c3ccccc3)C(=O)CO2)CC1
inactive: Potency [1] | outcome [2] | Potency [8]
active: Potency [15] 39 µM | Potency [6] 43.8 µM | Potency [7] 17.4 µM | Potency [9] 43.8 µM | Potency [10] 17.4 µM | Potency [12] 17.4 µM | Potency [19] 43.8 µM | Potency [14] 43.8 µM

O=C(Cn1ccnc1[N+](=O)[O-])NCCO
inactive: Potency [1] | Potency [15] | outcome [2] | Potency [3] | Potency [6] | Potency [7] | Potency [8] | Potency [9] | Potency [16] | Potency [11] | max response [12] 4.23% | Potency [17] | Potency [18] | Potency [19] | Potency [13] | Potency [14]

C=C/C(C)=C/C/C=C(\C)CCC=C(C)C
inactive: Potency [1] | Potency [20] | outcome [2] | Potency [3] | activity change, positive = activation [5] -20.3% | Potency [6] | Potency [7] | Potency [8] | Potency [9] | Potency [16] | Potency [10] | Potency [11] | max response [12] -7.52% | Potency [17] | Potency [18] | Potency [19] | Potency [13] | Potency [14]

Clc1ccc(Nc2nnc(Cc3ccncc3)c3ccccc23)cc1
active: Potency [4] 11.9 µM | Potency [7] 21.3 µM | Potency [12] 19 µM
inactive: Potency [1] | outcome [2] | Potency [3] | activity change, positive = activation [5] -42.3% [at 42.5 µM] | Potency [6] | Potency [9] | Potency [16] | Potency [11] | Potency [17] | Potency [18] | Potency [19] | Potency [13] | Potency [14]

CN1C(=O)c2ccccc2C1=O
inactive: Potency [1] | Potency [15] | Potency [3] | Potency [4] | activity change, positive = activation [5] 1.36% | Potency [6] | Potency [8] | Potency [9] | Potency [16] | Potency [10] | Potency [11] | Potency [17] | Potency [18] | Potency [19] | Potency [13] | Potency [14]

C[C@@H](O)[C@H]1C(=O)N2C(C(=O)O)=C([C@H]3CCCO3)S[C@H]12
inactive: Potency [1] | Potency [15] | outcome [2] | Potency [3] | Potency [6] | Potency [7] | Potency [8] | Potency [9] | Potency [11] | max response [12] 5.96% | Potency [17] | Potency [18] | Potency [19] | Potency [13] | Potency [14]

CC(CCC(=O)O)C(=O)O (stereo not given)
inactive: Potency [1] | Potency [15] | Potency [3] | Potency [4] | activity change, positive = activation [5] 3.47% | Potency [6] | Potency [7] | Potency [8] | Potency [9] | Potency [16] | Potency [11] | max response [12] 0% | Potency [17] | Potency [19] | Potency [13] | Potency [14]

CN1C[C@H](C(=O)N[C@]2(C)O[C@@]3(O)[C@@H]4CCCN4C(=O)[C@H](Cc4ccccc4)N3C2=O)C[C@@H]2c3cccc4[nH]cc(c34)C[C@H]21
inactive: Potency [1] | activity change, positive = activation [5] -52.3% [at 42.5 µM]
active: Potency [15] 12 µM | Potency [4] 29.8 µM | Potency [7] 21.3 µM | Potency [10] 23.9 µM | Potency [12] 12 µM

COc1ccccc1NC(=O)c1cc2ccccc2cc1O
active: Potency [3] 89.8 µM | Potency [4] 19.3 µM | Potency [7] 34.7 µM | Potency [10] 24.5 µM | Potency [12] 34.7 µM
inactive: Potency [1] | Potency [20] | activity change, positive = activation [5] -49.7% | Potency [8] | Potency [16] | Potency [17] | Potency [18] | Potency [13]

Cc1ccc(C(C)(C)O)cc1
inactive: Potency [1] | Potency [15] | outcome [2] | Potency [3] | Potency [6] | Potency [7] | Potency [8] | Potency [9] | Potency [10] | Potency [11] | max response [12] -0.324% | Potency [17] | Potency [18] | Potency [19] | Potency [13] | Potency [14]

CC[C@]1(O)C[C@H]2CN(CCc3c([nH]c4ccccc34)[C@@](C(=O)OC)(c3cc4c(cc3OC)N(C=O)[C@H]3[C@@](O)(C(=O)OC)[C@H](OC(C)=O)[C@]5(CC)C=CCN6CC[C@]43[C@@H]65)C2)C1
active: Potency [7] 0.0013 µM | Potency [12] 0.0012 µM
inactive: Potency [1] | Potency [20] | Potency [3] | Potency [6] | Potency [8] | Potency [9] | Potency [11] | Potency [17] | Potency [18] | Potency [19] | Potency [13]

O=C1c2ccccc2C(=O)c2c(O)c(O)cc(O)c21
inactive: Potency [1] | Potency [15] | outcome [2] | Potency [4] | activity change, positive = activation [5] -7.48% | Potency [6] | Potency [7] | Potency [8] | Potency [9] | Potency [16] | Potency [10] | Potency [11] | max response [12] 9.06% | Potency [17] | Potency [18] | Potency [19] | Potency [13] | Potency [14]
